Screening data (PubChem BioAssay)
Shown are actives, neighbours in structure and some others; about 2.4% of the full set was active somewhere.
D2 antag: antagonists of human D2 dopamine receptor; P14416; HEK293 TREx D2 cells, calcium flux, dopamine EC80; inhibition, % at 10 µM; 340,000 tested, 2% active; AID 485344; in the data active = inhibition above about 30%; inactive = below that, where a call was filed; note: 0% is about no effect
Target sequence (P14416 whole entry, looked up): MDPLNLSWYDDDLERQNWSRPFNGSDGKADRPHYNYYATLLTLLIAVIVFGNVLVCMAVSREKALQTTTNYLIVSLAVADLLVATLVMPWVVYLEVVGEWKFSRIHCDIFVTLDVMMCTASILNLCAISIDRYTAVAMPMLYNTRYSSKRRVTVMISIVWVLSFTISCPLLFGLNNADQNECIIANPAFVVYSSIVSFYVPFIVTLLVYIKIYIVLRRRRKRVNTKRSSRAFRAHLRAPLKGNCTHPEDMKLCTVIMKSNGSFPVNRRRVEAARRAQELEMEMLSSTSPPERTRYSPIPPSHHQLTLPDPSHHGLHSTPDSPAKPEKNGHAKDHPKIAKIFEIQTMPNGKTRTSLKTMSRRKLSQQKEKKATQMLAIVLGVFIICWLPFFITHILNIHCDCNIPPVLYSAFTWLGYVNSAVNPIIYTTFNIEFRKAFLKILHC
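Measurement of antagonist activity uses fluorescent calcium dye in inducible HEK293 T-REx D2 cells: 10 s baseline, compound addition with 180 s read, EC80 dopamine addition with a further 180 s read.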
D2 PAM-1: potentiates the human D2 dopamine receptor allosterically; P14416; DiscoveRx D2 beta-arrestin cells, luminescence, 90 min; 100% = 57 uM dopamine signal; potentiation, % (test concentration not listed); 360,000 tested, 0.23% active; AID 624464; in the data active = potentiation above about 50%; inconclusive = mostly about 30% to 49%
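PathHunter D2 cells, attached overnight at 37 deg C, received compound in DMSO plus dopamine at EC20 (50 nM final) for 90 min at 37 deg C. Beta-arrestin recruitment was read as luminescence after 1 h with detection reagent at ambient temperature.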
D2 ag-1: activates the human D2 dopamine receptor; DiscoveRx PathHunter D2 beta-arrestin, luminescence, 90 min; 100% = 57 uM dopamine signal; activation, % (concentration not given with the values); 360,000 tested, 0.084% active; AID 624465; in the data active = activation above about 40%; inconclusive = between about 15% and that limit
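Agonist mode: compounds alone added to overnight-plated D2 PathHunter cells for 90 min at 37 C, with 57 uM final dopamine (EC100) defining full response. Beta-arrestin recruitment detected by chemiluminescent reagent, read after 1 h at ambient temperature.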
D2 ag-2: D2 dopamine receptor (human) agonism | 340,000 tested, 0.53% active | HEK293 T-REx D2 cells, calcium flux agonist mode | P14416 | activation, % at 2 µM;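 active = activation over 3 SD above normal in the single-dose calcium agonist read, cut at about 30% in these data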; note: 0% is about no effect
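Agonism scored from kinetic calcium signal (1 read/sec, 180 s) following compound pin transfer, after a 10 s baseline. Cells: HEK293 Trex line expressing inducible D2 receptor coupled to calcium, dye-loaded after overnight culture at 30 C.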
D2 PAM-2: positive allosteric modulators of human D2 dopamine receptor; P14416; HEK293 T-REx D2, calcium flux, EC20 dopamine potentiation; potentiation, % at 10 µM; 340,000 tested, 0.34% active; AID 485347;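 active = potentiation over 3 SD above the plate norm, cut at about 30% in these data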; note: 0% is about no effect
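Primary screen. Calcium kinetics in induced HEK293 T-REx D2 cells: compound pre-addition 180 s, EC20 dopamine, 180 s more.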
An asterisk follows results filed as active; u = inconclusive; x = no result given.

SMILES	D2 antag	D2 PAM-1	D2 ag-1	D2 ag-2	D2 PAM-2
CCc1ccc(NC(=O)NNC(=O)CCc2ccccc2)cc1	-5	5	-2	0	6
Cc1c(CC(=O)NC(C)C)c(=O)oc2cc3c(cc12)CCC(C)(C)O3	3	-9	6	-1	8
COc1cc(Br)cc(/C=N/N(CCO)C2=NS(=O)(=O)c3ccccc32)c1OC	38*	-23	-3	-2	-26
Cc1ccc(S(=O)(=O)N2CC(O)CC2C(=O)O)cc1 (configuration not stated)	-9	-8	-3	0	-2
O=C(CN(C(=O)c1csnn1)c1ccccc1F)NCc1ccc2c(c1)OCO2	-42	-13	-3	0	1
O=C(O)c1cn(-c2ccccc2)nc1-c1cccnc1	5	-1	0	1	2
N#Cc1c(N2CCN(C(=O)c3ccco3)CC2)nc(-c2ccccc2)c2c1CCCC2	32*	-12	-4	1	2
O=C(CCCCCCN1C(=O)c2ccccc2C1=O)NC1CCCCC1	32*	3	-4	1	-2
O=C(Nc1ncccn1)c1ccc([N+](=O)[O-])cc1	x	-15	-2	x	x
COc1cccc(CN2CCC(C(=O)N3CCN(Cc4ccc5c(c4)OCO5)CC3)CC2)c1	5	-21	-4	1	-1
COc1ccc(-c2csc(-c3c(N)c(C(=O)c4ccccc4)n4ccccc34)n2)cc1OC	x	x	x	0	11
CCCCCOc1ccc(/C=C/C(=O)Nc2sc(C(C)=O)c(C)c2C(=O)OCC)cc1OC	x	x	x	x	1
CC1CCC(NC(=O)c2cc3c(s2)CCCC3)CC1 (configuration not stated)	-2	-7	-1	-1	-16
CCCn1c(SCC(=O)NNC(=O)c2ccccc2)nnc1-c1cccnc1	32*	-16	-3	-2	4
CC12CCC3C(CCC4CC(O)CCC43C)C1CC(O)C2 (configuration not stated)	x	2	-2	x	x
CCN1/C(=C/c2ccc3cc(C)ccc3[n+]2CC)Sc2ccccc21	5	-9	0	36*	10
Cc1onc(-c2ccc(Cl)cc2Cl)c1C(=O)/C=C/N(C)C	16	-13	-4	0	-1
COc1ccc(S(=O)(=O)NCC2CCCN(C(=O)c3ccco3)C2)cc1 (configuration not stated)	32*	-14	-7	-1	-8
COc1cc(/C=N/NC(N)=O)ccc1OC(=O)c1cccs1	-3	0	4	0	3
Cc1cc(C)cc(NC(=O)C2CC3CCC2C3)c1 (configuration not stated)	56*	-2	-2	-2	-16
Cc1cc(Br)cc2c1N(Cc1ccccc1OC(C)C)C(=O)C2=O	x	x	x	0	0
Cc1cccc(NC(=O)c2c(C)nc3ccccn23)c1	40*	-3	-2	0	0
O=C(CN1CCN(Cc2ccccc2)CC1)N1CCCc2ccccc21	32*	-23	-7	-1	-17
COc1cccc(OC)c1OCCCCN1CCCC1	3	-31	0	0	-11
C[C@H](NC(=O)N1CCn2c1nc1ccccc12)C(=O)NC1CC1	67*	-7	0	1	-11
SMILES	D2 antag	D2 PAM-1	D2 ag-1	D2 ag-2	D2 PAM-2
CCC(=O)Nc1cc(C(=O)NCC2CCCN2CC)c(OC)cc1N(C)C (configuration not stated)	73*	-21	0	1	-21
C/C(=N\NC(=O)c1ccc(C(=O)N/N=C(\C)c2ccco2)o1)c1ccco1	-28	0	-1	1	8
CC1CCC(=NNC(=O)Cc2cccn2C)CC1 (configuration not stated)	2	4	4	2	-3
O=C(N/N=C/c1cc2c(cc1Br)OCO2)c1cc2ccccc2o1	80*	-54	-3	-1	-25
Cc1cc(Oc2ccc(=O)n(C)n2)nc(SCCOc2ccccc2)n1	-3	-1	0	0	0
O=C(O)COc1ccccc1/C=N/NC(=O)C(O)c1ccccc1 (configuration not stated)	-15	-5	-6	0	1
O=[N+]([O-])c1ccccc1/C=C/CN1CCN(Cc2ccc3c(c2)OCO3)CC1	31*	-78	3	2	-22
COC(=O)C1=CN(CC2CCCO2)C=C(C(=O)OC)C1c1ccccc1C(F)(F)F (configuration not stated)	43*	12	-1	0	6
CCCn1c(SCC(=O)NCc2ccco2)nnc1C(C)C	47*	1	-2	0	-7
COc1cc(-c2cc3n(C)c(C)c(CCC(=O)NC4CCC(C)CC4)c(=O)n3n2)cc(OC)c1OC (configuration not stated)	x	x	x	x	5
O=C(COc1ccccc1[N+](=O)[O-])N/N=C/c1ccc(O)cc1	4	72*	13	0	13
CCCC(=O)Oc1c(Sc2ccc(C)cc2)c(C)nn1-c1ccccc1	x	x	x	0	0
Cc1ccc(S(=O)(=O)N(C)C)cc1NC(=S)NCCc1ccccn1	34*	-19	1	0	-26
CNC(=O)Cn1nc(-c2ccc(C)c(S(=O)(=O)N(C)C)c2)c2ccccc2c1=O	-6	-7	-2	-1	38*
CC1CCN(S(=O)(=O)c2ccc3ncn(CC(=O)N4CCN(C)CC4)c(=O)c3c2)CC1	48*	-4	-5	0	12
O=C1S/C(=C\c2ccc(Cl)cc2)C(=O)N1CCn1cnnn1	-1	-7	-5	1	38*
CCc1c(C)nc(SCc2nc(-c3ccccc3)no2)[nH]c1=O	x	x	x	-1	14
O=[N+]([O-])c1cc(CN2CCN(c3cccc(C(F)(F)F)c3)CC2)c2cccnc2c1O	36*	-23	0	-1	-22
Cn1cc(S(=O)(=O)N2CCN(c3ccccc3F)CC2)c(=O)n(C)c1=O	32*	-9	-3	0	0
CC(=O)Nc1ccc(N=Cc2c(O)c(C(=O)Nc3ccccc3)cc3ccccc23)cc1	19	1	9	65*	-19
CN(C(=O)c1cccnc1)c1nnc(-c2ccccn2)s1	16	-6	-3	3	-3
CC(C)c1ccc(CNc2nc(-c3ccco3)nn2S(=O)(=O)c2ccc(F)cc2)cc1	x	x	x	3	-12
O=C(Oc1cccc(Oc2ccccc2)c1)N1CCOCC1	41*	-5	0	-1	7
CC(=O)N1CCc2cc(C(=O)CN3CCN(c4ccccc4F)CC3)ccc21	-5	-9	-4	0	11
